The nature of experiment [1]: resazurin metabolic signal in HepG2 cells – cell-based, resazurin fluorescence, 24 h, PK04 Diversity Set, profiling panel (AID 1172). Note: test concentration not given here. To be noted: HepG2 viability, higher = more signal.
Experiment [2] in a line: budding yeast growth changes without added modifier – OD600, strain BY4716, 24 h, basal condition, primary screen (AID 1173). The conditions noted are these: S. cerevisiae BY4716 growth, OD600, 24 h; higher = more signal, called active from +8 up or from −8 down.
Experiment [3] can be described thus: viability profiling in MM1S myeloma cells – cell-based, resazurin fluorescence, basal, 24 h, PK04 Diversity Set, profiling panel (AID 1174).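 Note: MM1S multiple myeloma cell line; test concentration not given here.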 To be noted: higher = more signal, called active from +8 up or from −8 down. Background: Alamar Blue is a resazurin reagent that responds to reducing activity.
In experiment [4] the target is Dihydroorotate dehydrogenase (quinone), mitochondrial (Plasmodium falciparum (isolate 3D7)) (UniProt Q08210). Nature of the experiment: inhibition of P. falciparum DHODH – biochemical, C-terminal His tag, absorbance 600 nm, primary screen (AID 1175).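 Note: recombinant parasite enzyme with a five histidine tag at its C terminus; test concentration not given here.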 The conditions noted are these: PfDHODH enzyme, DCIP absorbance 600 nm; higher = more signal, called active from +8 up or from −8 down.

A short description of experiment [5]: inhibition of PAO1 biofilm formation – strain PAO1, LB-PBS medium, absorbance 600 nm, primary screen (AID 1176). Note: test concentration not given here. To be noted: P. aeruginosa PAO1 growth/biofilm, A600, 12 h; higher = more signal.
A short description of experiment [6]: growth modulation of vineyard yeast isolate – strain RM11-1a, OD600, basal, 24 h, primary screen (AID 1177).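 Note: cultures grown under basal conditions with no added stressor; test concentration not given here.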 To be noted: S. cerevisiae RM11-1a growth, OD600, 24 h; higher = more signal, called active from +8 up or from −8 down.
Experiment [7] in a line: growth of efflux-deficient E. coli DRC39 – strain DRC39, OD650, 24 h, E. coli filamentation inducers, primary screen (AID 1178).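 Note: growth measured as culture turbidity by optical density at 650 nm; test concentration not given here.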 To be noted: E. coli DRC39 acrAB, higher = more signal, called active from +8 up or from −8 down.
Experiment [8] can be described thus: growth of efflux-deficient E. coli DRC39 – strain DRC39, OD650, 48 h, E. coli filamentation inducers, primary screen (AID 1179).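 Note: screen aims at cell division blockers that make cells filament.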 To be noted: E. coli DRC39 delta-acrAB growth, higher = more signal, called active from +8 up or from −8 down.
Experiment [9] in a line: viability profiling in RPMI8226 myeloma cells – cell-based, resazurin fluorescence, basal, 24 h, PK04 Diversity Set, profiling panel (AID 1180).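 Note: RPMI8826 multiple myeloma cell line at 5000 cells per well; test concentration not given here.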 The conditions noted are these: higher = more signal.
Experiment [10] deals with E3 ubiquitin-protein ligase XIAP (Homo sapiens) (UniProt P98170). Nature of the experiment: small molecules binding XIAP protein – biophysical, small-molecule microarray, fluorescence 635 nm, primary screen (AID 1181).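 Note: score merges 667 nm emission and signal to noise over triplicate slides.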 The conditions noted are these: higher = more signal.

Calls of active or inactive are those of the source. Unless noted, the rule behind the calls is not given here.

Dihydroorotate dehydrogenase (quinone), mitochondrial (Plasmodium falciparum (isolate 3D7)), sequence (Q08210 whole entry, looked up): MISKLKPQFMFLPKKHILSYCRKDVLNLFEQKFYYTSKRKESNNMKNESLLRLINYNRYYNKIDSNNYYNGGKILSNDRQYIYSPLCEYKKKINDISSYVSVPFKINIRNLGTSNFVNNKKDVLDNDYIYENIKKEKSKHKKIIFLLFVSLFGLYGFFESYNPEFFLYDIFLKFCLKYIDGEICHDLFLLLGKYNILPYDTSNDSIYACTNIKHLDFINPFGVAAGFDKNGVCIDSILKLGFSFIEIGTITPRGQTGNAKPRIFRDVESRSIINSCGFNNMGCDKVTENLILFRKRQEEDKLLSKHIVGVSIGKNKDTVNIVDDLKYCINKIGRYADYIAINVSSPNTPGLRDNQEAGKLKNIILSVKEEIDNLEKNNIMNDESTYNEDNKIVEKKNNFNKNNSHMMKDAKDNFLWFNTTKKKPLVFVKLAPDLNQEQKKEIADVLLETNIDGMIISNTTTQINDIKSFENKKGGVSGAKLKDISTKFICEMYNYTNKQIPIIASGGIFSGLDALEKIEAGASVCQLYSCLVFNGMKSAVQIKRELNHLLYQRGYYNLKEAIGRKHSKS
E3 ubiquitin-protein ligase XIAP (Homo sapiens), sequence (P98170 whole entry, looked up): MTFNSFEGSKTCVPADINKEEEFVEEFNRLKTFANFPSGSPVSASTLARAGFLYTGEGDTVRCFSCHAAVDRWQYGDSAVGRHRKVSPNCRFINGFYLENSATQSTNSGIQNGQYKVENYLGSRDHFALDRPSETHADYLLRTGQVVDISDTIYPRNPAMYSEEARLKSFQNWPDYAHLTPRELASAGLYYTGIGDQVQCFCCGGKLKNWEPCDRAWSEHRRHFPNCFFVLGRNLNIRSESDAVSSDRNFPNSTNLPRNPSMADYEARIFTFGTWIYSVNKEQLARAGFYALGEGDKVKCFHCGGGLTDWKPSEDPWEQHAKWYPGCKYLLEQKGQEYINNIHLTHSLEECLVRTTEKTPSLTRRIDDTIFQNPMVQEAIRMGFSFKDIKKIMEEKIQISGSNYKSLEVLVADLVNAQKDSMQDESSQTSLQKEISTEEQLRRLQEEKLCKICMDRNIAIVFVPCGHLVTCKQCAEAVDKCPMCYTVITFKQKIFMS

Consider `CC1(C)[C@@H]2CC(C(O)C3C=CC4C(=O)N(Cc5ccccc5)C(=O)C4N3n3cnnc3)=C[C@H]1C2` (stereo not given in full), for which the z-score in experiment [1] is 0.883; in experiment [2], 1.22 (inactive); in experiment [3], -0.12 (inactive); in [5] it was -0.445 (inactive); in [6], 1.29 (inactive); in experiment [7] it was -0.539 (inactive). For the same molecule, the z-score in [8] was 0.102 (inactive); in [9], -0.192. The composite z-score in experiment [4] is 0.525 (inactive); in experiment [10] it was 0.136.
Consider `O=C1O[C@@H](c2ccccc2)[C@@H](c2ccccc2)N2[C@@H](c3ccccc3OCCO)[C@]3(C(=O)Nc4ccccc43)[C@@H](C(=O)Nc3nc4ccccc4s3)[C@H]12`, for which the z-score in experiment [1] is -0.699; in experiment [2], 0.583 (inactive); in [3], -2.95 (inactive); in experiment [5], 1.36 (inactive); in experiment [6], 1.11 (inactive); in [7], -0.986 (inactive). Also, the z-score is -1.25 (inactive) in experiment [8] and -5.15 in experiment [9]. For the same molecule, the values for the composite z-score in experiment [4] and in experiment [10] were 0.905 (inactive) and 0.0975, respectively.
Take `C[C@@]1([C@@H](NC(=O)c2ccc(-c3ccccc3)cc2)c2ccc(Cl)cc2)C[C@H]1C1CCCCC1`: the z-score in [1] is -0.953; in experiment [2] it was 1.52 (inactive); in experiment [3], -2.24 (inactive); in experiment [5], -0.195 (inactive); in experiment [6], 2 (inactive); in experiment [7], -0.325 (inactive). Besides, the z-score in experiment [8] is -0.561 (inactive); in [9], -6.37. Besides, the values for the composite z-score in [4] and in experiment [10] were -0.0475 (inactive) and 0.119, respectively.
Regarding `C=C(CCCC)/C(=C/C[C@@H](OC(C)=O)c1ccc(OCCO)cc1)c1cnc2ccccc2c1`, the z-score in experiment [1] is 0.54; in [2], -0.845 (inactive); in [3], -0.267 (inactive); in experiment [5], 0.825 (inactive); in experiment [6], -0.81 (inactive); in [7] it was 1.85 (inactive). The z-score in experiment [8] was 1.49 (inactive); in experiment [9], 0.445. Also, the values for the composite z-score in experiment [4] and in experiment [10] were -4.4 (inactive) and -0.0228, respectively.
Consider `CC(C)(C)OC(=O)CC[C@]1(C(=O)N2CCOCC2)N=C(c2ccc(OCCCO)cc2)O[C@H]1c1ccccc1N=[N+]=[N-]`, for which the z-score is 0.548 in experiment [1]; -0.515 (inactive) in experiment [2]; -0.095 (inactive) in experiment [3]; -0.0684 (inactive) in experiment [5]; 0.207 (inactive) in experiment [6]; 0.453 (inactive) in [7]. For the same molecule, the z-score in experiment [8] is 0.314 (inactive); in experiment [9], 0.187. Besides, the composite z-score was -0.793 (inactive) in experiment [4] and 0.115 in experiment [10].
For `O=C(NCCO)C1=C[C@H](Oc2ccccc2I)[C@@H](O)[C@H](N(Cc2ccco2)C(=O)Cc2ccccc2)C1`, the z-score in experiment [1] was -1.23; in experiment [2] it was -0.279 (inactive); in experiment [3], -0.123 (inactive); in [5], -0.848 (inactive); in experiment [6], 0.552 (inactive); in experiment [7], -0.49 (inactive). The z-score in experiment [8] was -0.666 (inactive); in experiment [9] it was -0.328. The composite z-score in experiment [4] was 1.06 (inactive); in [10], -0.052.
For `CO[C@H]1O[C@H](CO)[C@@H](OC(=O)Nc2ccccc2)[C@H](OC(=O)Nc2ccccc2)[C@@H]1OC(=O)Nc1ccccc1`, the z-score was -0.72 in experiment [1]; 0.56 (inactive) in experiment [2]; -1.73 (inactive) in [3]; -0.826 (inactive) in [5]; 1.22 (inactive) in [6]; 0.576 (inactive) in experiment [7]. Further, the z-score in experiment [8] was 0.667 (inactive); in experiment [9], -1.15. Also, the composite z-score in experiment [4] was 0.202 (inactive); in [10], 0.178.
As for `C=CC[C@@]1(C(=O)NCCN2CCOCC2)N=C(c2ccc(OCCCO)cc2)O[C@@H]1c1ccccc1N=[N+]=[N-]`, the z-score in [1] is -0.1; in experiment [2], -0.0089 (inactive); in experiment [3], -1.05 (inactive); in [5], 1.61 (inactive); in experiment [6], 2.17 (inactive); in experiment [7], 0.2 (inactive). Further, the results for the z-score in experiment [8] and in [9] were -0.0194 (inactive) and -0.614, respectively. For the same molecule, the composite z-score was 1.61 (inactive) in [4] and 0.107 in experiment [10].
`C[N+](C)(C)CCCCNC(=O)[C@@H]1C[C@@H]2C(=O)N[C@@H](Cc3ccccc3)C(=O)N2[C@@H]1c1cccc(OCCO)c1`: the z-score in experiment [1] is -0.278; in [2], -0.143 (inactive); in [3], 0.548 (inactive); in [5], -0.226 (inactive); in [6], 0.145 (inactive); in [7], 0.994 (inactive). The z-score in experiment [8] was 1.31 (inactive); in experiment [9] it was 0.0965. The values for the composite z-score in experiment [4] and in experiment [10] were -24.9 (active) and -0.138, respectively.
`CN(C)CCCCCCNC(=O)[C@@H]1C[C@@H]2C(=O)N[C@@H](Cc3ccccc3)C(=O)N2[C@@H]1c1ccc(O)cc1`: the z-score in [1] was -0.591; in experiment [2] it was -0.58 (inactive); in experiment [3], -1.09 (inactive); in [5] it was -0.0059 (inactive); in [6], 0.179 (inactive); in experiment [7], -0.725 (inactive). The values for the z-score in experiment [8] and in experiment [9] were -1.25 (inactive) and -0.974, respectively. The results for the composite z-score in experiment [4] and in [10] were 0.0288 (inactive) and 0.458, respectively.
As to `C=C[C@H](CO)NS(=O)(=O)c1ccc(Br)cc1`, the z-score in experiment [1] was 0.578; in experiment [2] it was 0.0356 (inactive); in experiment [3], 0.44 (inactive); in [5], -0.621 (inactive); in experiment [6] it was 0.34 (inactive); in experiment [7], 0.328 (inactive). For the same molecule, the figures for the z-score in experiment [8] and in experiment [9] were 0.276 (inactive) and 0.0112, respectively. For the same molecule, the figures for the composite z-score in experiment [4] and in [10] were -1.05 (inactive) and -0.0559, respectively.
As to `COC(=O)[C@@]1(Cc2ccc(OC)cc2)[C@H]2c3cc(C(=O)N4CCCC4)n(Cc4ccc(C)c(F)c4F)c3C[C@H]2CN1C(=O)c1ccccc1`, the z-score is 0.273 in experiment [1]; 1.9 (inactive) in [2]; -1.4 (inactive) in experiment [3]; -0.843 (inactive) in experiment [5]; 1.41 (inactive) in experiment [6]; 0.35 (inactive) in experiment [7]. The z-score in experiment [8] is -0.237 (inactive); in [9] it was -1.59. The composite z-score is 0.104 (inactive) in experiment [4] and 0.0683 in experiment [10].
Consider `[N-]=[N+]=NCc1ccccc1[C@@H]1OC(c2ccc(OCCCO)cc2)=N[C@]1(Cc1ccccc1)C(=O)NCC(O)CO` (stereo not given in full), for which the z-score in experiment [1] is 0.597; in experiment [2] it was -0.293 (inactive); in experiment [3], -0.869 (inactive); in experiment [5], 1.35 (inactive); in experiment [6], -0.0888 (inactive); in experiment [7], -0.151 (inactive). Besides, the z-score in experiment [8] is -0.465 (inactive); in experiment [9], -0.665. The figures for the composite z-score in experiment [4] and in experiment [10] were -0.0408 (inactive) and -0.0294, respectively.

Source of the values: PubChem BioAssay.
